Reference: PubChem BioAssay AID1159580 (chemical genetic matrix, 2015)
Where “and” joins values, the source holds several entries; their conditions need not be identical. Equal entries are not always repeated. Out of some 5,500 compounds screened, about 2,000 (36%) were called active. About 18% were inconclusive and are not listed. Cut-off read from the data, not from the text of the source: active = normalized growth mostly below about 0.91 (no sharp cut-off); inconclusive = no clear call, values can overlap the other calls; inactive = mostly above about 0.92. The list shows a part of the results.

Experiment: chemical genetic growth profiling, strain panel (AID 1159580);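 note: tested at 20 µM; growth read once vehicle control cultures reached saturation at 30 °C; 1 = growth at the plate median or of vehicle wells; lower values mean less growth of the strain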
Settings: growth OD

Measured: normalized growth

COCCc1ccc(OCC(O)CNC(C)C)cc1 (stereo unspecified)
inactive: S. cerevisiae deletion strains, locus YJR075W, strain HOC1, active compounds read low 1.01 | S. cerevisiae deletion strains, locus YKL009W, strain mrt4, active compounds read low 1 | S. cerevisiae deletion strains, locus YKL068W, active compounds read low 1.01 | S. cerevisiae deletion strains, locus YKL085W, strain MDH1 (second series), active compounds read low 0.998 | S. cerevisiae deletion strains, locus YKL085W, strain MDH1, active compounds read low 0.998 | S. cerevisiae deletion strains, locus YKL160W, strain elf1, active compounds read low 0.98 | S. cerevisiae deletion strains, locus YKL190W, strain CNB1, active compounds read low 1.01 | S. cerevisiae deletion strains, locus YKR001C, strain vps1, active compounds read low 0.999 | S. cerevisiae deletion strains, locus YKR026C, strain gcn3, active compounds read low 1 | S. cerevisiae deletion strains, locus YKR091W, strain srl3, active compounds read low 0.988 | S. cerevisiae deletion strains, locus YLL001W, strain dnm1, active compounds read low 0.935 | S. cerevisiae deletion strains, locus YLL026W, active compounds read low 0.99 | S. cerevisiae deletion strains, locus YLL041C, strain sdh2, active compounds read low 1 | S. cerevisiae deletion strains, locus YLR027C, strain aat2, active compounds read low 1.02 | S. cerevisiae deletion strains, locus YLR039C, strain RIC1, active compounds read low 0.989 | S. cerevisiae deletion strains, locus YLR058C, strain SHM2, active compounds read low 1.01 | S. cerevisiae deletion strains, locus YLR102C, strain apc9, active compounds read low 1.01 | S. cerevisiae deletion strains, locus YLR113W, strain HOG1, active compounds read low 1.03 | S. cerevisiae deletion strains, locus YLR221C, strain rsa3, active compounds read low 0.955 | S. cerevisiae deletion strains, locus YLR258W, strain gsy2, active compounds read low 1.01 | S. cerevisiae deletion strains, locus YLR262C, strain YPT6 (second series), active compounds read low 1 | S. cerevisiae deletion strains, locus YLR262C, strain YPT6, active compounds read low 1 | S. cerevisiae deletion strains, locus YLR268W, strain sec22, active compounds read low 1.08 | S. cerevisiae deletion strains, locus YLR320W, strain mms22, active compounds read low 0.977 | S. cerevisiae deletion strains, locus YLR330W, strain CHS5, active compounds read low 1.01 | S. cerevisiae deletion strains, locus YLR342W, strain FKS1 (second series), active compounds read low 1.01 | S. cerevisiae deletion strains, locus YLR342W, strain FKS1, active compounds read low 0.993 | S. cerevisiae deletion strains, locus YLR357W, strain rsc2, active compounds read low 0.973 | S. cerevisiae deletion strains, locus YLR370C, strain arc18, active compounds read low 0.99 | S. cerevisiae deletion strains, locus YLR371W, strain rom2, active compounds read low 1.01 | S. cerevisiae deletion strains, locus YLR384C, strain iki3, active compounds read low 0.991 | S. cerevisiae deletion strains, locus YLR418C, strain cdc73, active compounds read low 0.986 | S. cerevisiae deletion strains, locus YML016C, strain PPZ1, active compounds read low 1.01 | S. cerevisiae deletion strains, locus YML032C, strain rad52, active compounds read low 1.03 | S. cerevisiae deletion strains, locus YML120C, strain ndi1, active compounds read low 0.942 | S. cerevisiae deletion strains, locus YML124C, strain tub3, active compounds read low 1.01 | S. cerevisiae deletion strains, locus YMR058W, strain fet3, active compounds read low 0.989 | S. cerevisiae deletion strains, locus YMR078C, strain ctf18, active compounds read low 1.01 | S. cerevisiae deletion strains, locus YMR125W, strain sto1, active compounds read low 0.97 | S. cerevisiae deletion strains, locus YMR129W, active compounds read low 0.996 | S. cerevisiae deletion strains, locus YMR205C, strain PFK2, active compounds read low 0.962 | S. cerevisiae deletion strains, locus YMR223W, strain ubp8, active compounds read low 0.995 | S. cerevisiae deletion strains, locus YMR231W, strain pep5, active compounds read low 0.997 | S. cerevisiae deletion strains, locus YMR263W, strain SAP30, active compounds read low 1.02 | S. cerevisiae deletion strains, locus YMR307W, strain GAS1, active compounds read low 1.02 | S. cerevisiae deletion strains, locus YNL067W, strain RPL9B, active compounds read low 1.02 | S. cerevisiae deletion strains, locus YNL071W, strain lat1, active compounds read low 0.989 | S. cerevisiae deletion strains, locus YNL128W, strain TEP1, active compounds read low 1.01 | S. cerevisiae deletion strains, locus YNL153C, strain GIM3, active compounds read low 1.02 | S. cerevisiae deletion strains, locus YNL175C, strain NOP13, active compounds read low 1.01 | S. cerevisiae deletion strains, locus YNL183C, strain NPR1, active compounds read low 1 | S. cerevisiae deletion strains, locus YNL197C, strain WHI3, active compounds read low 0.984 | S. cerevisiae deletion strains, locus YNL209W, strain ssb2, active compounds read low 0.987 | S. cerevisiae deletion strains, locus YNL224C, strain SQS1, active compounds read low 0.988 | S. cerevisiae deletion strains, locus YNL233W, strain BNI4, active compounds read low 1.01 | S. cerevisiae deletion strains, locus YNL248C, strain rpa49, active compounds read low 0.992 | S. cerevisiae deletion strains, locus YNL250W, strain rad50, active compounds read low 1.01 | S. cerevisiae deletion strains, locus YNL271C, strain bni1, active compounds read low 1.01 | S. cerevisiae deletion strains, locus YNL298W, strain CLA4, active compounds read low 1.02 | S. cerevisiae deletion strains, locus YNL307C, strain MCK1, active compounds read low 1.02 | S. cerevisiae deletion strains, locus YNL322C, strain KRE1 (second series), active compounds read low 0.98 | S. cerevisiae deletion strains, locus YNL322C, strain KRE1, active compounds read low 1 and 0.99 | S. cerevisiae deletion strains, locus YNR049C, strain mso1, active compounds read low 0.978 | S. cerevisiae deletion strains, locus YNR052C, strain pop2, active compounds read low 1.01 | S. cerevisiae deletion strains, locus YOL006C, strain TOP1, active compounds read low 1.07 | S. cerevisiae deletion strains, locus YOL012C, strain htz1 0.79 | S. cerevisiae deletion strains, locus YOL147C, strain pex11, active compounds read low 1.01 | S. cerevisiae deletion strains, locus YOR001W, strain rrp6, active compounds read low 1.03 | S. cerevisiae deletion strains, locus YOR061W, strain CKA2, active compounds read low 1.01 | S. cerevisiae deletion strains, locus YOR069W, strain VPS5, active compounds read low 1.01 | S. cerevisiae deletion strains, locus YOR070C, strain gyp1, active compounds read low 0.995 | S. cerevisiae deletion strains, locus YOR080W, strain dia2, active compounds read low 0.985 | S. cerevisiae deletion strains, locus YOR083W, strain WHI5 (second series), active compounds read low 0.999 | S. cerevisiae deletion strains, locus YOR083W, strain WHI5, active compounds read low 0.981 | S. cerevisiae deletion strains, locus YOR106W, strain vam3, active compounds read low 0.957 | S. cerevisiae deletion strains, locus YOR136W, strain idh2, active compounds read low 1.01 | S. cerevisiae deletion strains, locus YOR144C, strain elg1, active compounds read low 1.01 | S. cerevisiae deletion strains, locus YOR184W, strain ser1, active compounds read low 1.02 | S. cerevisiae deletion strains, locus YOR231W, strain MKK1, active compounds read low 1.03 | S. cerevisiae deletion strains, locus YOR265W, strain rbl2, active compounds read low 0.995 | S. cerevisiae deletion strains, locus YOR270C, strain vph1, active compounds read low 0.975 | S. cerevisiae deletion strains, locus YOR290C, strain snf2, active compounds read low 0.91 | S. cerevisiae deletion strains, locus YOR316C, strain cot1, active compounds read low 1.01 | S. cerevisiae deletion strains, locus YPL051W, strain arl3, active compounds read low 1 | S. cerevisiae deletion strains, locus YPL055C, strain LGE1, active compounds read low 0.989 and 1.01 | S. cerevisiae deletion strains, locus YPL078C, strain atp4, active compounds read low 0.978 | S. cerevisiae deletion strains, locus YPL106C, strain sse1, active compounds read low 0.971 | S. cerevisiae deletion strains, locus YPL240C, strain hsp82, active compounds read low 0.992 | S. cerevisiae deletion strains, locus YPL241C, strain CIN2, active compounds read low 1 and 0.974 | S. cerevisiae deletion strains, locus YPL256C, strain CLN2, active compounds read low 1.1 | S. cerevisiae deletion strains, locus YPR119W, strain clb2, active compounds read low 1.02 | S. cerevisiae deletion strains, locus YPR141C, strain kar3, active compounds read low 1.02 | S. cerevisiae deletion strains, locus YPR163C, strain tif3, active compounds read low 1.02 | S. cerevisiae deletion strains, locus YPR167C, strain met16, active compounds read low 1.01 | S. cerevisiae deletion strains, strain wtn01, active compounds read low 1.05 | S. cerevisiae strains, strain wild type, active compounds read low 1.01
